PubChem BioAssay (NCATS)
Records with an inconclusive call do not appear. Unmarked numbers belong to inactive results. Calls come from the whole dose curve; as a rule, active = well fitted inhibition curve with a large enough effect; inconclusive = small, poorly fitted or top-dose-only effect; inactive = no such curve, though single readings can be large or run the other way.

The molecules below were run against Cytochrome P450 2D6 (Homo sapiens) (UniProt P10635) (assay: qHTS for inhibitors of CYP2D6 against the NCATS DSHEA and TCM libraries (AID 1919972)). Settings: CYP2D6 enzymatic inhibition, luminescence qHTS; series mostly up to 18.8 µM; activity change, negative = inhibition: at the top concentration.
Summary of the method: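 Steps: enzyme plus luciferin substrate dispensed; test substances pinned; 15 min RT; 1x NADPH regenerating solution added, 30–45 min RT protected from light; detection reagent, 30 min RT; luminescence measured. Minus-enzyme wells as background.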
% is set by controls: 0 for no effect and ±100 for the full control effect.

Cytochrome P450 2D6 (Homo sapiens), sequence (P10635 whole entry, looked up): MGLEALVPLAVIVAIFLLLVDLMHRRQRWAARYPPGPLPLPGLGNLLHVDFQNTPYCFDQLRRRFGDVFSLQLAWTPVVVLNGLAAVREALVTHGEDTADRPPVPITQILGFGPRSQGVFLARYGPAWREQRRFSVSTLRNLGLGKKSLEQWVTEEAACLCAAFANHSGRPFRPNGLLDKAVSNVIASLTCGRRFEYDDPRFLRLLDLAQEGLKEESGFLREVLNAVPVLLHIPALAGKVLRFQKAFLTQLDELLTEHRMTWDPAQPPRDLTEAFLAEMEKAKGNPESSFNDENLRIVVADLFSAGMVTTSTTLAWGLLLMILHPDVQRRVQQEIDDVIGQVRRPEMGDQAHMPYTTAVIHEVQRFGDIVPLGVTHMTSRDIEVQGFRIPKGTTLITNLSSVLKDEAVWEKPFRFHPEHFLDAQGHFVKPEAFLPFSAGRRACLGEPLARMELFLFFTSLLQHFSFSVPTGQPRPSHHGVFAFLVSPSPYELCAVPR

Structure (SMILES) | activity change, negative = inhibition
CC1CC[C@]2(C(=O)O)CC[C@]3(C(=O)O)C(=CCC4[C@@]5(C)CC[C@H](OC6OC(C)C(O)C(OC7OC(CO)C(O)C(O)C7O)C6O)C(C)(C)C5CC[C@]43C)C2C1C (some centres undefined) | -0.994%
CC(C)=CCC[C@](C)(O)[C@H]1CC[C@]2(C)[C@@H]1[C@H](O)CC1[C@@]3(C)CC[C@H](O)C(C)(C)[C@@H]3[C@@H](O[C@@H]3O[C@H](CO)[C@@H](O)[C@H](O)[C@H]3O[C@@H]3O[C@H](CO)[C@@H](O)[C@H](O)[C@H]3O)C[C@]12C (some centres undefined) | 2.52%
CC(C)=CCC[C@](C)(O[C@@H]1O[C@H](CO[C@@H]2O[C@H](CO)[C@@H](O)[C@H](O)[C@H]2O)[C@@H](O)[C@H](O)[C@H]1O)C1CC[C@]2(C)[C@@H]1[C@H](O)CC1[C@@]3(C)CC[C@H](O[C@@H]4O[C@H](CO)[C@@H](O)[C@H](O)[C@H]4O[C@@H]4O[C@H](CO)[C@@H](O)[C@H](O)[C@H]4O)C(C)(C)[C@@H]3CC[C@]12C (some centres undefined) | -14.8% [at 7.11 µM]
OC[C@H]1O[C@@H](OC[C@H]2O[C@@H](OC/C=C/c3ccccc3)[C@H](O)[C@@H](O)[C@@H]2O)[C@@H](O)[C@@H]1O | 3.01%
